Assay outcomes as filed in PubChem.
Sampled rows, rich in hits. Any-hit rate of the full collection: about 2.9%.
D3 antag = antagonists of human D3 dopamine receptor; P35462; D3R cells, DiscoveRx beta-arrestin luminescence, antagonist mode; stronger effect = lower value; max response, negative = inhibition, %; 2.5% of 360,000 active; in the data active means max response below about -50%; inconclusive means no clear call, values can overlap the other calls
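Cells expressing the human receptor were seeded at 1500 cells/well, incubated overnight at 37 degrees C in 5% CO2, then exposed to library compounds with dopamine controls for 90 minutes at 37 degrees C before luminescent detection.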
B2AR arrestin = agonists driving beta-arrestin recruitment to human beta2-adrenergic receptor | beta-arrestin recruitment to beta2AR, cell-based reporter | Potency, µM (top dose mostly 46.1 µM), hits mostly activators | 0.02% of 330,000 active | AID 492947; further: nearly all actives have a fitted effect of over 65% in size
Target sequence (P07550 whole entry, looked up): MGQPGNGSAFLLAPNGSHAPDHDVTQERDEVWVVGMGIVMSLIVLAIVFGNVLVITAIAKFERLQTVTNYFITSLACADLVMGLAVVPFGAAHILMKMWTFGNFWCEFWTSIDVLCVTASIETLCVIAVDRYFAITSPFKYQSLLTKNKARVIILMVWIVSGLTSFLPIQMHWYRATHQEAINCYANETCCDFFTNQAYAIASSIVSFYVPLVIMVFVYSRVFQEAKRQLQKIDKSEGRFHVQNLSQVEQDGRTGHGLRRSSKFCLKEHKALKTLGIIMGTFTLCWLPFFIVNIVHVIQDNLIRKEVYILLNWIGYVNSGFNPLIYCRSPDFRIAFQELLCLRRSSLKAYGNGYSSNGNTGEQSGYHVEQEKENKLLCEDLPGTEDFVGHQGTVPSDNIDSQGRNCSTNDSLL
IDH1 R132H inh = blocks human mutant IDH1 R132H enzyme; 0.093% of 390,000 active; Potency, µM (highest dose often 76.6 µM), most hits filed as inhibitors; O75874; AID 602179; IDH1-R132H enzyme, NADPH consumption, diaphorase/resazurin fluorescence; further: nearly all actives have a fitted effect of over 65% in size
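IDH1-R132H (0.5 ug/mL) preincubated 30 min with compound, then NADPH (0.016 mM) and alpha-KG (2 mM) added; 80 min at RT, pH 7.5. Remaining NADPH coupled via diaphorase/resazurin to fluorescence (540/590 nm); concentration-response curves normalized to no-enzyme control.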
Integrin act MD = integrin-mediated muscular dystrophy alleviation activation. alpha7betagal myoblasts, beta-gal FDG fluorescence, 48 h. Potency, µM (titrated, usually from 38.3 µM), actives largely listed as activators. 0.064% of 350,000 active; further: nearly all actives have a fitted effect of over 60% in size
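Alpha7betagal+/- myoblasts (passage 13) were plated 16-24 hr, then exposed to compounds (1:260 dilution of DMSO stock) for 48 hours at 37C. After MPER lysis, β-galactosidase reporter activity was read as FDG fluorescence (ex 480/em 540) after 30 minutes.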
D3 ag = activates the human D3 dopamine receptor | max activation, % | P35462 | D3R DiscoveRx beta-arrestin cells, luminescence, 90 min | 0.58% of 410,000 active; in the data active means max activation above about 30%
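Cells at 1500/well, incubated overnight, then treated with pinned compounds (dopamine as control) for 90 min at 37 degrees C. DiscoveRx reagent added for 30 - 60 minutes at room temperature; luminescence read.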
A number is an active result; i = inactive; ? = inconclusive; nt = not tested or not shown; [ ] = another dose, or the depositor's remark. Unless noted, the call rests on the fitted dose curve; in most records, active means well fitted curve in the direction sought with a large enough effect; inconclusive means small, poorly fitted or top-dose-only effect, or another doubt; inactive means no such curve, though single readings can be large; an effect the other way counts as inactive or inconclusive.

SMILES	D3 antag	B2AR arrestin	IDH1 R132H inh	Integrin act MD	D3 ag
CC(=O)O[C@H]1CC[C@@]2(C)C(=CC[C@@H]3[C@@H]2CC[C@]2(C)C(=O)CC[C@@H]32)C1	?	i	i	nt	i
C[C@H]1CNCCc2ccc(Cl)cc21	nt	nt	nt	nt	i
COC(=O)C1=C(C(=O)OC)C2OC1c1cc3ccccc3cc12	-58	nt	i	i	i
c1ccc2c(c1)Sc1ccccc1N2C[C@@H]1CN2CCC1CC2	nt	nt	nt	nt	i
O=C(c1ccc(Cl)cc1)C1CCCN(Cc2ccc3c(c2)OCCO3)C1 (stereo not drawn)	i	i	i	i	i
CCOC(=O)c1cc2cc(OC)ccc2n1C1CCN(Cc2ccccc2)CC1	-88.9	nt	nt	nt	i
Cc1ccccc1N1CCN(Cc2ccc3c(c2)OCO3)CC1	-76	i	i	i	i
CN(C)[C@H](Cc1ccccc1)c1ccccc1	nt	nt	nt	nt	i
COc1ccc(C(C)=O)cc1CN1CC=C(c2ccccc2)CC1	-101	i	i	i	i
COc1ccc(CN2CCCC(C(=O)c3ccccc3SC)C2)cc1O (stereo not drawn)	-61	i	i	i	i
Clc1ccccc1CN1CCN(c2ccccc2Cl)CC1	-83	i	i	i	i
CCCN1CCC[C@H](c2cccc(O)c2)C1	i	i	i	nt	121.1
CSc1ccccc1C(=O)C1CCCN(Cc2ccccn2)C1 (stereo not drawn)	i	i	i	i	i
CCN(CC)P(=O)(/C=C(\Cl)c1ccccc1)/C=C(\Cl)c1ccccc1	i	i	i	i	i
CN1CC(C(=O)c2ccc(F)cc2)C(c2ccc(F)cc2)C1 (stereo not drawn)	-129	i	i	?	i
COc1ccc(C(=O)C(Cc2ccccc2)N(C)C)cc1 (stereo not drawn)	i	i	i	i	i
CCc1cc2c(N3CCN(C)CC3)ncnc2s1	?	i	i	i	i
CC(C)(O)[C@@H]1[C@H]2OC(=O)[C@@H]1[C@]1(O)C[C@H]3O[C@]34C(=O)O[C@H]2[C@]14C	nt	nt	nt	nt	i
CNCC(=O)c1ccccc1	-51	nt	?	i	i
CCS(=O)(=O)C(C)(C)S(=O)(=O)CC	nt	nt	nt	nt	i
CCC(=O)OC(Cc1ccccc1)(c1ccccc1)[C@H](C)CN(C)C (stereo partly drawn)	i	i	i	nt	i
COc1ccc(C(CNC(=O)c2ccc3c(c2)CCC3)N(C)C)cc1 (stereo not drawn)	-81	i	i	i	i
O=C(c1ccc2c(c1)OCO2)C1CCCN(Cc2ccc(F)c(F)c2)C1 (stereo not drawn)	-52	i	i	i	i
CC1(C)C2CC=C(CN3CCOCC3)C1C2 (stereo not drawn)	-53.0	i	i	i	i
CC1CCCC(C)N1/N=C/c1c[nH]c2ccc(Br)cc12 (stereo not drawn)	-76	i	i	i	i
SMILES	D3 antag	B2AR arrestin	IDH1 R132H inh	Integrin act MD	D3 ag
CN1CC[C@]23c4c5ccc(O)c4O[C@H]2[C@@H](O)CC[C@H]3[C@H]1C5	nt	nt	nt	nt	i
CC[C@@H](O)C(C[C@@H](C)N(C)C)(c1ccccc1)c1ccccc1	nt	nt	nt	nt	i
Nc1ccc(CCN2CCN(c3cccc(C(F)(F)F)c3)CC2)cc1	-109.3	nt	i	nt	i
OCCN1C2CCC1CC(O)(c1ccc(F)cc1)C2 (stereo not drawn)	-68.3	i	i	i	i
Cc1ccccc1CCNCc1ccc(Br)cc1	-58.7	i	i	i	i
CCOC(=O)C1(CCOc2ccccc2)CCN(Cc2ccc(C)s2)CC1	-50	i	i	i	i
Oc1ccc([C@H]2CNCc3c2ccc(O)c3O)cc1O	nt	nt	nt	nt	i
COc1cccc(CN2CC=C(c3ccc(F)cc3)CC2)c1	-77	i	i	i	i
CC(C)Oc1cccnc1N(C)C1CCN(Cc2ccccc2)CC1	-95.4	nt	i	nt	i
COCCOCCO	nt	nt	nt	nt	i
CN1CCN(Cc2ccc3ccccc3c2)CC1	i	i	i	i	i
O=C(N[C@@H]1N=C(c2ccccc2F)c2cccc3c2N(CC3)C1=O)c1cc2ccccc2[nH]1	nt	nt	nt	nt	i
CN1CCc2cccc(Cl)c2CC1	-78.3	i	i	nt	i
O=S1(=O)CCN(CCc2c[nH]c3ccccc23)CC1	i	i	i	i	i
CN1C(=O)C(O)N=C(c2ccccc2)c2cc(Cl)ccc21 (stereo not drawn)	nt	nt	nt	nt	i
O=C(NCC1CCCO1)C1CCN(C2CCN(C(=O)Cc3ccsc3)CC2)CC1 (stereo not drawn)	i	i	i	?	i
NCCc1ccc(O)cc1	i	i	i	nt	32.2
CC1(C)[C@H](C=C(Cl)Cl)[C@H]1C(=O)OCc1c(F)c(F)cc(F)c1F	nt	nt	nt	nt	i
COc1ccc(CN2CCCC(C(=O)c3ccc(Cl)cc3)C2)c(OC)c1 (stereo not drawn)	-60	i	i	i	i
Cn1c(O)c(C(=N)COc2ccccc2)c(=O)n(C)c1=O	i	i	i	i	45
Cc1cc(C=C2C(=O)NC(=O)NC2=O)c(C)n1-c1ccc2c(c1)OCO2	i	i	i	i	i
O=C(O)c1ccc2c(c1)C1C(Cl)C(Sc3ccccc3[N+](=O)[O-])CC1C(c1cccc([N+](=O)[O-])c1)N2 (stereo not drawn)	i	i	?	i	i
COC(=O)N(c1ccccc1)P1(=S)OCCO1	i	i	i	i	i
Brc1nc(-c2ccccc2)nc(-c2ccccc2)c1Br	i	nt	i	?	i
COC(=O)[C@@H]1[C@@H](C(=O)OC)C2(c3ccccc3-c3ccccc32)N(c2ccc(Cl)cc2)N1C#N	-76.3	i	i	i	i
SMILES	D3 antag	B2AR arrestin	IDH1 R132H inh	Integrin act MD	D3 ag
[H+].[H+].[Hg+2].[O-]B([O-])[O-].[c-]1ccccc1	nt	nt	nt	nt	i
Clc1ccc(OCC#CCN2CCCC2)cc1	-55	i	i	i	i
CNCC(=O)c1ccc(O)c(O)c1	nt	nt	nt	nt	61
CN1CCN(c2cc(N3CCCC3)c([N+](=O)[O-])cc2F)CC1	-78	i	i	i	i
NC1(c2ccccc2)CCCCC1	nt	nt	nt	nt	i
COc1ccc(Cl)cc1C(=O)C1CCCN(CCO)C1 (stereo not drawn)	-50	i	i	i	i
COc1ccccc1OCC(=O)N1CCCC(N2CCN(c3ccc(F)cc3)CC2)C1 (stereo not drawn)	?	i	i	i	i
Clc1ccc(Cl)cc1	nt	nt	nt	nt	i
CCOC(=O)[C@]12Cc3cc(Cl)ccc3[C@H]1N(CC(=O)OC)C(=O)c1ccccc12	i	nt	nt	nt	i
CC(C)NC(C)Cc1ccc(I)cc1 (stereo not drawn)	-88.7	i	i	nt	i
C1=C(c2c[nH]c3ccccc23)CCNC1	nt	i	nt	nt	nt
COc1ccc(CCNCc2ccc(Br)cc2)cc1OC	-60.0	i	i	i	i
CCOC(=O)N(c1ccccc1)P1(=S)OCCO1	-52	i	i	i	i
[O]=[Cd]	nt	nt	nt	nt	i
Cn1ncnc2c(=O)n(C)c(=O)nc1-2	-80.9	i	i	i	i
